Assay outcomes: PubChem BioAssay, National Center for Advancing Translational Sciences (NCATS)
Hits are enriched below; roughly 19% of the tested compounds scored in any of these assays.
IL1B secr inh – qHTS for Inhibitors of Inflammasome Signaling: IL-1-beta AlphaLISA Primary Screen; THP-1 LPS/ATP IL-1B secretion, AlphaLISA, 16 h; active compounds read low; actives 4.7% (n = 360,000); activity change, % at 57.5 µM; in the data active = activity change below about -50%; inconclusive = mostly about -30% to -49%
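Secreted IL-1B measured by AlphaLISA bead assay after 16 h compound exposure of THP-1 cells; compounds (final up to 57.5 uM) added 1 h before LPS (250 ng/mL) and ATP (1.25 mM) stimulation; lower signal means less secretion.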
DT40 TDP1 CPT – qHTS for Inhibitors of human tyrosyl-DNA phosphodiesterase 1 (TDP1): qHTS in cells in presence of CPT; chicken DT40 Tdp1-/-;hTDP1 cells + 20 nM CPT, ATP luminescence, 48 h; Potency, µM (series often up to 46.2 µM), inactives show at the highest dose activity change, negative = growth inhibition, hits mostly inhibitors; actives 12% (n = 420,000); note: potency is the fitted concentration of half-maximal effect; nearly all actives have a fitted effect of over 55% in size
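Chicken DT40 Tdp1-/- cells stably complemented with human TDP1 were seeded at 400 cells/well in medium containing 20 nM camptothecin, exposed to pin-transferred compounds, and grown at 37 °C for at least 48 hr. Viability was read as ATP luminescence.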
DT40 TDP1 no CPT – qHTS for Inhibitors of human tyrosyl-DNA phosphodiesterase 1 (TDP1): qHTS in cells in absence of CPT; DT40 Tdp1-/- hTDP1 cells, no CPT, ATP luminescence, 48 h; Potency, µM (titrated, usually from 46.2 µM), inactives show top-dose activity change, negative = growth inhibition, usual class: inhibitors; actives 15% (n = 420,000); AID 686978, 2013; note: potency is the fitted concentration of half-maximal effect; nearly all actives have a fitted effect of over 55% in size
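No-CPT arm: Tdp1-/-;hTDP1 DT40 cells (400/well) plus compounds, incubated ≥48 hr at 37 °C. Readout CellTiter-Glo luminescence.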
HT1080 IDH1KD tx – qHTS for induction of synthetic lethality in tumor cells producing 2HG: qHTS for the HT-1080-IDH1KD cell line; Potency, µM (doses to about 46.1 µM), for inactives: top-dose activity, negative = toxicity, most hits filed as cytotoxic; HT-1080 IDH1 knockdown viability, ATP luminescence, 48 h; actives 2% (n = 360,000); AID 686971, 2013;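 note: potency is the fitted concentration of half-maximal effect; 0% = DMSO wells and -100% = cell-free medium wells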
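Using the IDH1-knockdown HT-1080 line run in the same batch and compound series as the NT line, viability after 48 h at 37 °C was determined by CellTiter-Glo luminescence and expressed as % activity.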
HT1080-NT tox – qHTS for induction of synthetic lethality in tumor cells producing 2HG: qHTS for the HT-1080-NT fibrosarcoma cell line. HT-1080-NT fibrosarcoma viability, CellTiter-Glo ATP luminescence, 48 h. Potency, µM (titrated, usually from 46.1 µM), for inactives: top-dose activity, negative = less viability, actives largely listed as cytotoxic. actives 1.6% (n = 360,000);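 note: NT is the 2HG producing partner of a matched IDH1 knockdown line; potency is the fitted concentration of half-maximal effect; 0% = DMSO-treated cells and -100% = media-only wells without cells; nearly all actives have a fitted effect of over 55% in size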
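A 48-hour cytotoxicity screen used HT-1080-NT cells plated 2 hours before compound delivery. ATP-based CellTiter-Glo luminescence measured viability, normalized to DMSO and no-cell controls.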
* marks the source's active call; other numbers are inactive results; [ ] = remark or other dose. Unless noted, calls come from the whole dose curve; as a rule, active = well fitted curve in the direction sought with a large enough effect; inconclusive = small, poorly fitted or top-dose-only effect, or another doubt; inactive = no such curve, though single readings can be large; an effect the other way counts as inactive or inconclusive. Unless noted, % is set by controls: 0 for no effect and ±100 for the full control effect.

How did Cc1ccc(-n2ncc3c(=O)n(CC(=O)NCc4ccco4)cnc32)cc1 do in these assays?
IL1B secr inh: 21; DT40 TDP1 CPT: inconclusive; DT40 TDP1 no CPT: 23µM*; HT1080 IDH1KD tx: -30%; HT1080-NT tox: -24%

Results for O=C(Cn1cc(S(=O)(=O)Cc2ccccc2)c2ccccc21)Nc1ccccc1 ?
IL1B secr inh: 8; DT40 TDP1 CPT: -19%; DT40 TDP1 no CPT: -29%; HT1080 IDH1KD tx: 0%; HT1080-NT tox: -17%

What do the screens show for `O=c1[nH]c2cc3c(cc2cc1CN(Cc1nnnn1CC1CCCO1)C1CCCCC1)OCO3` (centres undefined)?
IL1B secr inh: -4; DT40 TDP1 CPT: inconclusive; DT40 TDP1 no CPT: inconclusive; HT1080 IDH1KD tx: 0%; HT1080-NT tox: 3%

How did CCNC(=S)N(CCc1c(C)[nH]c2ccccc12)Cc1cc(OC)c(OC)c(OC)c1 do in these assays?
IL1B secr inh: -26; DT40 TDP1 CPT: 16µM*; DT40 TDP1 no CPT: 10µM*; HT1080 IDH1KD tx: -11%; HT1080-NT tox: -4%

What do the screens show for `Cc1nc2cc(-c3cccc(F)c3)nn2c(C)c1CCC(=O)NC1CCCCC1`?
DT40 TDP1 CPT: 7%; DT40 TDP1 no CPT: 5%

How did O=C(O)COc1ccc(/C=N/Nc2nc(Nc3ccccc3)nc(N3CCCCC3)n2)cc1 do in these assays?
IL1B secr inh: -23; DT40 TDP1 CPT: inconclusive; DT40 TDP1 no CPT: inconclusive; HT1080 IDH1KD tx: 3%; HT1080-NT tox: -2%

How did COc1cc(OC)cc(N(C(=O)c2ccco2)C(C(=O)NC2CCCC2)c2ccc(N(C)C)cc2)c1 (centres undefined) do in these assays?
IL1B secr inh: -3; DT40 TDP1 CPT: inconclusive; DT40 TDP1 no CPT: inconclusive; HT1080 IDH1KD tx: -2%; HT1080-NT tox: -13%

Results for Cc1cc(C(F)(F)F)nn1Cc1ccc(C(=O)NCc2ccco2)o1 ?
IL1B secr inh: -19; DT40 TDP1 CPT: 16µM*; DT40 TDP1 no CPT: 13µM*; HT1080 IDH1KD tx: inconclusive; HT1080-NT tox: -1%

Results for Cc1cc(S(=O)(=O)Nc2ccccc2C)ccc1F ?
IL1B secr inh: 6; DT40 TDP1 CPT: 1%; DT40 TDP1 no CPT: -19%; HT1080 IDH1KD tx: -1%; HT1080-NT tox: -4%

What do the screens show for `CC(C)(C)OC(=O)N(CCc1ccccc1)Cc1cccc(OCc2cccc(NC(=O)c3ccccc3)c2)c1`?
IL1B secr inh: inconclusive; DT40 TDP1 CPT: 23µM*; DT40 TDP1 no CPT: 18µM*; HT1080 IDH1KD tx: 1%; HT1080-NT tox: 1%

How did Cc1ccc2nc(-c3ccccc3)c(Cc3ccccc3C(F)(F)F)n2c1 do in these assays?
IL1B secr inh: -13; DT40 TDP1 CPT: 16µM*; DT40 TDP1 no CPT: inconclusive; HT1080 IDH1KD tx: inconclusive; HT1080-NT tox: inconclusive

What do the screens show for `Cc1ccc(OCC(=O)Nc2ccc(N3CCN(C(=O)c4ccc(C)cc4)CC3)cc2)cc1`?
IL1B secr inh: -7; DT40 TDP1 CPT: -27%; DT40 TDP1 no CPT: inconclusive; HT1080 IDH1KD tx: -1%; HT1080-NT tox: -15%

Results for COc1cc(-c2cnc3ccccc3c2)cc2c1OCCN(C(=O)CCn1nc(C)cc1C)C2 ?
DT40 TDP1 CPT: 3%[9.04 µM]; DT40 TDP1 no CPT: -25%

What do the screens show for `C/C(=N\Nc1ccc(C)c(Cl)c1)c1ccncc1`?
IL1B secr inh: -25; DT40 TDP1 CPT: -5%; DT40 TDP1 no CPT: inconclusive; HT1080 IDH1KD tx: -12%; HT1080-NT tox: -21%

How did O=C(CN1C(=O)NC2(CCc3ccccc32)C1=O)c1ccc(Br)cc1 (centres undefined) do in these assays?
IL1B secr inh: -59*; DT40 TDP1 CPT: inconclusive; DT40 TDP1 no CPT: -26%; HT1080 IDH1KD tx: 0%; HT1080-NT tox: -2%
